In PubChem BioAssay (EPA / NIEHS):
The source made the active and inactive calls. The calls were made as follows: active = hit-call score of the fitted dose curve at least 0.9, where 1 is the maximum; inactive = score below 0.9.

Tests used:
Details in all cases: mRNA level, 48 h; actives raise or lower the signal
[1] = read-out: Early growth response protein 1 (EGR1) transcription factor, EGR1 (gene 1958); experiment: LTEA_HepaRG_EGR1: Life Technologies and Expression Analysis (LTEA) Assay for Early growth response protein 1 (EGR1) transcription factor using HepaRG (AID 2283490)
In short: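 Differentiated human HepaRG cells in serum-free induction medium were exposed in duplicate for 48 h to eight concentrations (top 100 uM, half-log steps) in 0.5% DMSO. EGR1 mRNA was quantified by qRT-PCR, normalized to ACTB, GAPDH and POLR2A, and fitted bidirectionally versus DMSO.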

[2] = read-out: Ezrin (EZR), EZR (gene 7430); experiment: LTEA_HepaRG_EZR: Life Technologies and Expression Analysis (LTEA) Assay for Ezrin (EZR) using HepaRG (AID 2283491)
In short: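 Gain or loss of EZR mRNA is scored relative to 0.5% DMSO in human HepaRG cultures treated 48 h with test chemicals in duplicate, eight half-log concentrations from 100 uM.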

[3] = read-out: Cytochrome P450 3A7 (Homo sapiens) (UniProt P24462); experiment: LTEA_HepaRG_CYP3A7: Life Technologies and Expression Analysis (LTEA) Assay for CYP3A7 using HepaRG (AID 2283492)
In short: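 Differentiated HepaRG cells in serum-free induction medium exposed 48 h in duplicate to 8-point half-log series from 100 uM top in 0.5% DMSO. CYP3A7 mRNA by qRT-PCR, normalized to ACTB/GAPDH/POLR2A, bidirectional fit versus DMSO.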

CYP3A5 (gene 1577) = experiment: LTEA_HepaRG_CYP3A5: Life Technologies and Expression Analysis (LTEA) Assay for CYP3A5 using HepaRG (AID 2283493)
In short: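 HepaRG plated 48 h, switched to serum-free induction medium, chemicals added 48 h (max 100 uM, half-log, 0.5% DMSO). RNA isolated; CYP3A5 by TaqMan qRT-PCR. Gain/loss vs DMSO.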

[4] = read-out: Fatty Acid-Binding Protein 1 (FABP1), FABP1 (gene 2168); experiment: LTEA_HepaRG_FABP1: Life Technologies and Expression Analysis (LTEA) Assay for Fatty Acid-Binding Protein 1 (FABP1) using HepaRG (AID 2283494)
In short: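 Differentiated human HepaRG cells were exposed in duplicate for 48 h in serum-free induction medium to 8-point half-log concentration series topping at 100 uM in 0.5% DMSO. FABP1 mRNA measured by TaqMan qRT-PCR, normalized to ACTB/GAPDH/POLR2A; bidirectional fit versus DMSO.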

[5] = read-out: Cytochrome P450 7A1 (Homo sapiens) (UniProt P22680); experiment: LTEA_HepaRG_CYP7A1: Life Technologies and Expression Analysis (LTEA) Assay for Cytochrome P450 7A1 (CYP7A1) using HepaRG (AID 2283496)
In short: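 HepaRG cells plated 48 h, then switched to serum-free induction medium and exposed in duplicate for 48 h to 8-point half-log series from 100 uM in 0.5% DMSO. CYP7A1 mRNA by qRT-PCR (TaqMan), normalized to ACTB/GAPDH/POLR2A; bidirectional fit versus DMSO.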

[6] = read-out: Glutamate-cysteine ligase catalytic (GCLC), GCLC (gene 2729); experiment: LTEA_HepaRG_GCLC: Life Technologies and Expression Analysis (LTEA) Assay for Glutamate-cysteine ligase catalytic (GCLC) using HepaRG (AID 2283498)
In short: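 Differentiated human HepaRG cells, plated 48 h then switched to serum-free induction medium, were exposed in duplicate for 48 h to 8 half-log concentrations topping at 100 uM in 0.5% DMSO. GCLC mRNA was quantified by qRT-PCR against ACTB, GAPDH and POLR2A.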

[7] = read-out: growth arrest and DNA damage 45 (GADD45G), GADD45G (gene 10912); experiment: LTEA_HepaRG_GADD45G: Life Technologies and Expression Analysis (LTEA) Assay for growth arrest and DNA damage 45 (GADD45G) using HepaRG (AID 2283499)
In short: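 Differentiated human HepaRG cells, 48 h post-plating, exposed 48 h in serum-free induction medium to 8 half-log concentrations (top 100 uM, 0.5% DMSO) in duplicate. GADD45G mRNA measured by Fluidigm TaqMan qRT-PCR, normalized to ACTB, GAPDH, POLR2A; bidirectional fit versus DMSO.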

[8] = read-out: Glutamate-cysteine ligase regulatory (GCLM), GCLM (gene 2730); experiment: LTEA_HepaRG_GCLM: Life Technologies and Expression Analysis (LTEA) Assay for Glutamate-cysteine ligase regulatory (GCLM) using HepaRG (AID 2283500)
In short: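 Cells were plated, cultured 48 h, switched to serum-free induction medium, then dosed in duplicate for 48 h at eight half-log concentrations up to 100 uM. RNA was then profiled by qRT-PCR; gain or loss versus DMSO was fitted.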

[9] = read-out: Glutathione S-transferase M3 (GSTM3), GSTM3 (gene 2947); experiment: LTEA_HepaRG_GSTM3: Life Technologies and Expression Analysis (LTEA) Assay for Glutathione S-transferase M3 (GSTM3) using HepaRG (AID 2283501)
In short: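 Differentiated human HepaRG cells were exposed in duplicate for 48 h in serum-free induction medium, 8 points from 100 uM top in half-log steps, 0.5% DMSO. GSTM3 mRNA was measured by TaqMan qRT-PCR, normalized to ACTB, GAPDH and POLR2A; bidirectional fit versus DMSO.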

[10] = read-out: Heat shock 70 kDa protein 1 (HSPA1A), gene 3303; experiment: LTEA_HepaRG_HSPA1A: Life Technologies and Expression Analysis (LTEA) Assay for Heat shock 70 kDa protein 1 (HSPA1A) using HepaRG (AID 2283502)
In short: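 Readout is HSPA1A transcript level by microfluidic qRT-PCR, normalized to three housekeeping genes and analysed for gain or loss of signal relative to 0.5% DMSO. Human HepaRG cultures received test chemicals for 48 h at up to 100 uM.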

[11] = read-out: 3-Hydroxy-3-Methylglutaryl-CoA Synthase 2 (HMGCS2), HMGCS2 (gene 3158); experiment: LTEA_HepaRG_HMGCS2: Life Technologies and Expression Analysis (LTEA) Assay for 3-Hydroxy-3-Methylglutaryl-CoA Synthase 2 (HMGCS2) using HepaRG (AID 2283504)
In short: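 Human HepaRG cells in serum-free induction medium were exposed in duplicate for 48 h to 8-point half-log series from 100 uM top in 0.5% DMSO. HMGCS2 mRNA measured by TaqMan qRT-PCR, normalised to ACTB, GAPDH, POLR2A; bidirectional fit versus DMSO.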

HGF (gene 3082) = experiment: LTEA_HepaRG_HGF: Life Technologies and Expression Analysis (LTEA) Assay for Hepatocyte Growth Facto (HGF) using HepaRG (AID 2283505)
In short: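 Differentiated HepaRG cells in serum-free induction medium exposed 48 h in duplicate, 8 half-log concentrations from 100 uM in 0.5% DMSO. HGF mRNA by qRT-PCR, normalised to ACTB, GAPDH, POLR2A; bidirectional fitting.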

[12] = read-out: Insulin Like Growth Factor 1 (IGF1), IGF1 (gene 3479); experiment: LTEA_HepaRG_IGF1: Life Technologies and Expression Analysis (LTEA) Assay for Insulin Like Growth Factor 1 (IGF1) using HepaRG (AID 2283506)
In short: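 HepaRG, plated 48 h, then switched to serum-free induction media; test chemical 8-pt half-log from 100 uM (0.5% DMSO), duplicate, 48 h. Lysis in RLT, TaqMan qRT-PCR, norm. ACTB/GAPDH/POLR2A. Bidirectional fit vs DMSO.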

[13] = read-out: Insulin-like growth factor-binding protein 1 (IGFBP1), IGFBP1 (gene 3484); experiment: LTEA_HepaRG_IGFBP1: Life Technologies and Expression Analysis (LTEA) Assay for Insulin-like growth factor-binding protein 1 (IGFBP1) using HepaRG (AID 2283508)
In short: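 HepaRG cells, plated 48 h then switched to serum-free induction medium, exposed in duplicate for 48 h to 8-point half-log series from 100 uM in 0.5% DMSO. mRNA measured by qRT-PCR, normalized to ACTB/GAPDH/POLR2A; bidirectional fit versus DMSO.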

[14] = read-out: Intercellular Adhesion Molecule 1 (ICAM1), ICAM1 (gene 3383); experiment: LTEA_HepaRG_ICAM1: Life Technologies and Expression Analysis (LTEA) Assay for Intercellular Adhesion Molecule 1 (ICAM1) using HepaRG (AID 2283507)
In short: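 Differentiated human HepaRG cells in serum-free induction medium exposed 48 h in duplicate to 8 half-log concentrations (top 100 uM, 0.5% DMSO). ICAM1 mRNA quantified by TaqMan qRT-PCR, normalized to ACTB, GAPDH and POLR2A; bidirectional fitting versus DMSO.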

[15] = read-out: Interleukin 6 Receptor (IL6R), IL6R (gene 3570); experiment: LTEA_HepaRG_IL6R: Life Technologies and Expression Analysis (LTEA) Assay for Interleukin 6 Receptor (IL6R) using HepaRG (AID 2283510)
In short: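 Readout is IL6R transcript level by TaqMan qRT-PCR, normalized to three housekeeping genes and fitted bidirectionally against 0.5% DMSO controls. Human HepaRG cells received chemicals for 48 h in serum-free induction medium, highest concentration 100 uM.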

Measured: AC50

Chain of Cytochrome P450 3A7 (Homo sapiens) (P24462 whole entry, looked up): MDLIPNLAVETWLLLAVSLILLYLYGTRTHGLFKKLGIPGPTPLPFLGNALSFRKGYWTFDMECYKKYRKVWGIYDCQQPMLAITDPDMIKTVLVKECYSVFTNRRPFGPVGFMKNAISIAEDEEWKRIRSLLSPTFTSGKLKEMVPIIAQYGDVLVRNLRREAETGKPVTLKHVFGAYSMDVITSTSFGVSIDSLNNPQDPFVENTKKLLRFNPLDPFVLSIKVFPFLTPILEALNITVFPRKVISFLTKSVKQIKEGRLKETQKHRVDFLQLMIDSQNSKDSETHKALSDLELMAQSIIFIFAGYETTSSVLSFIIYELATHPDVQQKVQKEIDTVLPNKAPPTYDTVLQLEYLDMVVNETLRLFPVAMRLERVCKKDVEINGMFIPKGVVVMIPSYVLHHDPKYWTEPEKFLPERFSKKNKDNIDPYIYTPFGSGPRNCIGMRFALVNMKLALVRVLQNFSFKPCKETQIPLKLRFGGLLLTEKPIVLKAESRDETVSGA

CSC(C)(C)C=NO
inactive: [1] | [2] | [3] | CYP3A5 (gene 1577) | [4] | [5] | [6] | [7] | [8] | [9] | [10] | [11] | HGF (gene 3082) | [12] | [13]

CCCCCCCc1ccc(O)cc1
inactive: [1] | [2] | [3] | CYP3A5 (gene 1577) | [4] | [5] | [6] | [7] | [8] | [9] | [10] | [11] | HGF (gene 3082) | [12] | [14] | [13] | [15]

Cc1ccc([N+](=O)[O-])cc1C
inactive: [1] | [2] | [3] | CYP3A5 (gene 1577) | [4] | [5] | [6] | [7] | [8] | [9] | [10] | [11] | HGF (gene 3082) | [12] | [13] | [15]

ClC(Cl)(Cl)c1ccccc1
inactive: [1] | [2] | [3] | CYP3A5 (gene 1577) | [4] | [5] | [6] | [7] | [8] | [9] | [10] | [11] | HGF (gene 3082) | [12] | [13] | [15]

Nc1ccc(Cl)cc1
inactive: [1] | [2] | [3] | CYP3A5 (gene 1577) | [4] | [5] | [6] | [7] | [8] | [9] | [10] | [11] | HGF (gene 3082) | [12] | [13] | [15]

CCOP(=S)(OCC)SCSCC
inactive: [1] | [2] | [3] | CYP3A5 (gene 1577) | [4] | [5] | [6] | [7] | [8] | [9] | [10] | [11] | HGF (gene 3082) | [12] | [13] | [15]

CCC1(c2ccccc2)C(=O)N=C(O)NC1=O (configuration not stated)
inactive: [1] | [2] | CYP3A5 (gene 1577) | [4] | [5] | [6] | [7] | [8] | [9] | [10] | [11] | HGF (gene 3082) | [12] | [13] | [15]
active: [3] 41.3 µM

c1ccc2c(c1)Nc1ccccc1S2
inactive: [1] | [2] | [3] | CYP3A5 (gene 1577) | [6] | [7] | [8] | [9] | [10] | [11] | HGF (gene 3082) | [13] | [15]
active: [4] 50 µM | [5] 20.2 µM | [12] 50 µM

CCCCN(CCCC)SN(C)C(=O)Oc1cccc2c1OC(C)(C)C2
active: [3] 4.49 µM | [5] 50 µM
inactive: [1] | [2] | CYP3A5 (gene 1577) | [4] | [6] | [7] | [8] | [9] | [10] | [11] | HGF (gene 3082) | [12] | [13] | [15]

O=C(O)C(Cl)Cl
inactive: [1] | [2] | [3] | CYP3A5 (gene 1577) | [4] | [5] | [6] | [7] | [8] | [9] | [10] | [11] | HGF (gene 3082) | [12] | [13] | [15]

CC(Cl)(Cl)C(=O)O
inactive: [1] | [2] | [3] | CYP3A5 (gene 1577) | [4] | [5] | [6] | [7] | [8] | [9] | [10] | [11] | HGF (gene 3082) | [12] | [13] | [15]

c1cc2c3c(cccc3c1)CC2
inactive: [1] | [2] | [3] | CYP3A5 (gene 1577) | [4] | [5] | [6] | [7] | [8] | [9] | [10] | [11] | HGF (gene 3082) | [12] | [13] | [15]

Cc1ccc(O)cc1C
inactive: [1] | [2] | [4] | [6] | [7] | [8] | [9] | [10] | [11] | [12] | [13] | [15]

COCCOCCO
inactive: [1] | [2] | CYP3A5 (gene 1577) | [4] | [5] | [6] | [7] | [8] | [9] | [10] | [11] | HGF (gene 3082) | [12] | [13] | [15]

CCOP(=S)(Oc1ccc([N+](=O)[O-])cc1)c1ccccc1 (configuration not stated)
active: [3] 2.87 µM | [4] 12.7 µM | [7] 65.7 µM | [13] 5.97 µM
inactive: [1] | [2] | [5] | [8] | [9] | [11] | HGF (gene 3082) | [12] | [15]

O=[N+]([O-])c1ccccc1
inactive: [1] | [2] | [3] | CYP3A5 (gene 1577) | [4] | [6] | [7] | [8] | [9] | [10] | [11] | HGF (gene 3082) | [12] | [13] | [15]

Cc1cccc(N)c1
inactive: [1] | [2] | [3] | CYP3A5 (gene 1577) | [4] | [6] | [7] | [8] | [9] | [10] | [11] | HGF (gene 3082) | [12] | [13] | [15]
